A selection: hits, their analogues and other compounds. The true share with any hit is near 17%.
HT1080-NT tox: kills 2HG-producing HT-1080-NT fibrosarcoma cells; 360,000 compounds, 1.6% hits; Potency, µM (top dose mostly 46.1 µM), inactives show at the highest dose activity, negative = less viability, most hits filed as cytotoxic; HT-1080-NT fibrosarcoma viability, CellTiter-Glo ATP luminescence, 48 h;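 also: NT is the 2HG producing partner of a matched IDH1 knockdown line; 0% = DMSO-treated cells and -100% = media-only wells without cells; nearly all actives have a fitted effect of over 55% in size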
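HT-1080-NT; 750 cells/well; 5% FBS RPMI; 48 h compound, 37 degrees C; CellTiter-Glo luminescence; curve fitting and curve-class assignment.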
HepG2 tox: HepG2 cytotoxicity, counter-screen for TGF-b inhibitors; HepG2 CAGA-GFP viability, ATP luminescence, 18 h; Potency, µM (highest dose often 46.1 µM), inactives show at the top dose activity change, negative = cytotoxicity, actives largely listed as cytotoxic; 410,000 compounds, 0.76% hits; AID 588856
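CellTiter-Glo luminescence gave cytotoxicity after 18 hours at 37 degrees C. The cells were HepG2 CAGA-GFP in 1% FBS DMEM, stimulated with 500 pg/mL TGF-beta after compound addition. %Activity was normalised to no-cell wells (complete cell-killing) and DMSO (no toxicity), and curves were fitted and classified.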
TGFb SMAD3 inh: inhibitors of TGF-b signaling; HepG2 CAGA-GFP TGF-b/SMAD3 reporter, GFP fluorescence, 18 h; TGF-beta stimulated, 500 pg/mL final; Potency, µM (titrated, usually from 46.1 µM), for the others: top-dose activity, negative = inhibition, most hits filed as inhibitors; 410,000 compounds, 1.2% hits; also: % is scaled to controls: 0 for no effect and ±100 for the full control effect; nearly all actives have a fitted effect of over 65% in size
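Using HEPG2 CAGA-GFP reporter cells at 1000 cells/well, we pinned test compounds, stimulated with recombinant TGF-beta (500 pg/mL final) and measured total well GFP after 18 h.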
TDP1 cell noCPT: qHTS for Inhibitors of human tyrosyl-DNA phosphodiesterase 1 (TDP1): qHTS in cells in absence of CPT | AID 686978, 2013 | Potency, µM (highest dose often 46.2 µM), without a hit: at the top dose activity change, negative = growth inhibition, actives largely listed as inhibitors | DT40 Tdp1-/- hTDP1 cells, no CPT, ATP luminescence, 48 h | 420,000 compounds, 15% hits; also: % is scaled to controls: 0 for no effect and ±100 for the full control effect; nearly all actives have a fitted effect of over 55% in size
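Growth of hTDP1-complemented DT40 Tdp1-knockout cells is measured by ATP luminescence after at least 48 hr compound exposure at 37 °C, with DMSO substituting for the 20 nM CPT used in the parallel screen.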
TDP1 cell CPT: growth inhibition of DT40 Tdp1-/-;hTDP1 cells with camptothecin (screen for TDP1 inhibitors); AID 686979; chicken DT40 Tdp1-/-;hTDP1 cells + 20 nM CPT, ATP luminescence, 48 h; 420,000 compounds, 12% hits; Potency, µM (doses to about 46.2 µM), without a hit: at the highest dose activity change, negative = growth inhibition, actives largely listed as inhibitors; also: % is scaled to controls: 0 for no effect and ±100 for the full control effect; nearly all actives have a fitted effect of over 55% in size
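Cell growth measured by CellTiter-Glo luminescence after a minimum 48 h, 37 C compound exposure with 20 nM CPT in Tdp1-knockout DT40 cells stably expressing hTDP1, seeded 400/well; qHTS titration format.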
HT1080 IDH1KD tx: toxicity to HT-1080 IDH1 knockdown cells (counter line). HT-1080 IDH1 knockdown viability, ATP luminescence, 48 h. Potency, µM (highest dose often 46.1 µM), for inactives: at the top dose activity, negative = toxicity, usual class: cytotoxic. 360,000 compounds, 2% hits. AID 686971;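 also: 0% = DMSO wells and -100% = cell-free medium wells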
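HT-1080-IDH1KD cells (IDH1 knocked down), 750/well in RPMI with 5% FBS, treated with compound 48 h at 37 degrees C. Viability by CellTiter-Glo luminescence, normalised to DMSO and no-cell wells; concentration-response curves classed.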
* hit, by the source's call; ? = inconclusive; nt = no result shown; [ ] = remark or other dose. Calls follow the shape of the dose curve; as a rule, active = well fitted curve in the direction sought with a large enough effect; inconclusive = small, poorly fitted or top-dose-only effect, or another doubt; inactive = no such curve, though single readings can be large; an effect the other way counts as inactive or inconclusive. Potency is read from the fitted curve at half-maximal effect.

SMILES	HT1080-NT tox	HepG2 tox	TGFb SMAD3 inh	TDP1 cell noCPT	TDP1 cell CPT	HT1080 IDH1KD tx
COc1ccc(NC(=O)CSc2nc(-c3ccc(OC)cc3)[nH]c2-c2ccc(F)cc2)cc1	nt	-8.5%	6.9%	-1.5%	-7.1%	nt
CC1CCCC(C)N1C(=O)CSc1nc2c(c(=O)n(C)c(=O)n2C)n1C (configuration not stated)	15.6%	7.0%	1.5%	-17.0%	2.4%	11.7%
Cc1cccc(NC(=O)NCC(c2cccnc2)N2CCOCC2)c1 (configuration not stated)	5.0%	-1.2%	12.0%	-11.6%	-16.6%	20.7%
Nc1cccc2c(=O)c3ccccc3[nH]c12	-1.6%	0.3%	-12.4%	8.2µM*	13µM*	-17.8%
COc1ccc(C#Cc2cccc(-c3nc(C(=O)NCc4ccc(Oc5ccccc5)cc4)cc4c3[C@@H](CCO)N(S(=O)C(C)(C)C)C4)c2)cc1OC (some centres not stated)	20.6µM*	15.8µM*	?	?	?	?
COc1ccccc1CNC(=O)Cn1c(=O)ccc2cc(S(=O)(=O)N3CCC(C)CC3)ccc21	nt	-12.9%	-17.4%	?	23.1µM*	nt
O=C1CCN(CCc2ccccc2)CCN1[C@H](CSc1ccccc1)c1ccccc1	-8.5%	-19.8%	?	11.2µM*	11.2µM*	2.7%
COC(=O)c1ccc(CN(c2ccccn2)S(=O)(=O)c2ccccc2)cc1	-1.9%	-23.6%	-7.0%	?	-21.8%	1.8%
Cc1ccc(NC(=O)C2OCCc3ccccc32)cc1Cl (configuration not stated)	0.4%	0.2%	-5.3%	?	-19.6%	-4.6%
CC(C)c1nnc(SCC(=O)Nc2ccc3c(c2)OCCO3)n1C	7.7%	3.7%	-24.5%	-2.9%	24.2%	13.5%
C[C@H]1CN([C@@H](C)CO)C(=O)CCCn2nncc2CO[C@H]1CN(C)C(=O)Nc1cccc(Oc2ccccn2)c1	-6.5%	-13.8%	-14.4%	-22.5%	-2.1%	-1.3%
CCOC(=O)c1c(S(=O)(=O)N(C)C2CCCCC2)c(C)n(C)c1C	-3.9%	-3.9%	-6.3%	-18.8%	-27.2%	4.2%
CC1CN(C(=S)SCC(=O)c2ccc(Cl)cc2)CC(C)O1 (configuration not stated)	1.1%	-1.7%	-2.7%	2.59µM*	4.11µM*	3.3%
Cc1cc(C)c2c(=O)c3c(oc2c1)C(=O)N(Cc1ccc(F)cc1)C3c1cccc(O)c1 (configuration not stated)	nt	-22.3%	?	11.6µM*	23.1µM*	nt
CCC1CN(C(=O)N2CCC(C(=O)NCCc3ccccc3Cl)CC2)c2cc(C)ccc2O1 (configuration not stated)	nt	-33.6%	11.2µM*	20.6µM*	16.4µM*	nt
CCOC(=O)c1c(C)[nH]c(C(=O)COC(=O)[C@H](C)NC(=O)c2ccccc2Cl)c1C	10.3%	1.0%	-0.5%	-27.8%	-7.9%	6.0%
